# TWEAK Fn14 block: TWEAK-Fn14 signaling inhibition; 360,000 tested, 2% active; inhibition, % at 10 µM; TWEAK-stimulated Fn14 reporter cells, luciferase luminescence, 8 h; in the data active = inhibition above about 50%
# HSF-1 act: increases HSF-1 driven luciferase reporter signal; activation, % at 9 µM; NIH3T3-HGL HSF-1 luciferase reporter, MG132, 8 h; 100% = twice DMSO control signal; 300,000 tested, 1.7% active;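 active = mean replicate activation of at least 50% with a set share of replicates each reaching 50%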;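 note: 0% = median of the neutral control wells and 100% = twice that signal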
# LGR2 antag: Drosophila LGR2 receptor signaling inhibition; AID 720647; HEK293 LGR2, CRE-luciferase, bursicon-stimulated, 4 h; inhibition, % at 9.99 µM; 380,000 tested, 0.35% active;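 active = drop in luminescence signal, shown as inhibition above about 50% in the replicate tests, limit read from the data, passing the limit was not always enough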;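 note: agonist challenge used bursicon conditioned medium at about half maximal strength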
# HSF1 inh: HSF1 inhibition; 300,000 tested, 0.77% active; NIH3T3-HGL HSE-luciferase, MG132-induced, luminescence 8 h; stronger effect = lower value; activity change, negative = inhibition, % at 7.5 µM (by protocol); AID 2098;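 active = more than half of replicate wells show activity change below -50%, luminescence cut by over half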;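 note: luciferase reports HSF-1 transcriptional activity via heat shock element; 0% = median of DMSO wells and -100% = zero luminescence signal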
# TROY NFkB inh: blocks TROY-dependent signaling in reporter cells | inhibition, % at 10 µM | 360,000 tested, 0.98% active | AID 1347056 | Q293 LMP1-TROYcd NF-kB luciferase reporter, 4 h;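 active = compounds whose plate-normalised and pattern-corrected inhibition of the luciferase reporter signal at the single screening dose is 50% or more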
# EBV LMP1 NFkB: Epstein-Barr LMP1 NF-kappaB reporter inhibition. LMP1-induced NF-kappaB luciferase reporter cells, luminescence. inhibition, % at 12.5 µM. 350,000 tested, 0.69% active. AID 504558; in the data active = inhibition above about 41%;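 note: 0% = neutral control wells and 100% = reference inhibitor control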
# * marks the source's active call; other numbers are inactive results; nt = not tested or not shown; ! = not active in a repeat. In the library only some 3.6% were active in any assay of this set; here they are far more common.
SMILES,TWEAK Fn14 block,HSF-1 act,LGR2 antag,HSF1 inh,TROY NFkB inh,EBV LMP1 NFkB
Cc1ccc(NC(=O)CSc2nn(-c3ccc(Cl)cc3)c(=S)s2)cc1S(=O)(=O)N(C)C,64*,11,6,3,52*,19
O=C(C[C@@H]1CC[C@@H](NC(=O)NC2CCCC2)[C@@H](CO)O1)NCc1ccc(F)cc1,nt,nt,-12,nt,nt,nt
O=C(Nc1nccs1)c1sc2ccccc2c1Cl,67*,28,nt,-2,0,-4
COc1cc(/C=N/Nc2ccc(S(N)(=O)=O)cc2[N+](=O)[O-])cc(OC)c1O,-50,-10,-1,-7,59*,-6
COC(=O)C1=C(C(=O)OC)[C@@H]2N(Cc3ccccc3)c3ccccc3[C@@]23C[C@@H](C(=O)OC)N(C(=O)c2ccc(Br)cc2)C3=N1,54*,-71,nt,-68*,10,1
CCN(CC)S(=O)(=O)c1cccc(NN=c2c(=O)c3ccccc3c2=O)c1,-16,2,1,1,-10,-4
O=C(NCC[C@H]1CC[C@H](NC(=O)Nc2cc(F)ccc2F)[C@@H](CO)O1)Nc1ccc(Cl)cc1,nt,nt,-10,nt,nt,nt
FC(F)Oc1ccc(NC(=S)NCc2ccccc2)cc1,-16,3,nt,1,-4,39
COc1cccc2sc(Nc3nnc(-c4ccccc4Cl)o3)nc12,0,9,-25,-1,-5,10
COc1ccc(N/C(C)=C/C(=O)c2ccccc2)cc1,-33,5,-24,1,3,-29
CN(CCO)c1nc(N)c(C#N)c(CC#N)c1C#N,-4,23,-5,3,9,-8
O=C(Nc1nc2ccc(F)cc2s1)c1cccs1,43,80*,3,35,-10,-47
O=C(Nc1nc2ccccc2[nH]1)c1cccc(Cl)c1,26,42,-9,29,-52,-10
CCC(=O)N1C[C@H](C)[C@H](OC)CN(C)C(=O)c2cc(NC(=O)Nc3cccc(F)c3)ccc2OC[C@H]1C,nt,nt,-6,nt,nt,nt
O=c1c2ccccc2nc(SCc2ccccc2)n1Cc1ccco1,26,-6,nt,8,0,-1
CC(C)NC(=O)Nc1ccc2c(c1)C(=O)N([C@H](C)CO)C[C@@H](C)[C@H](CN(C)Cc1ccccc1)O2,nt,nt,20,nt,nt,nt
Cc1nnc(N/N=C/c2ccc(Br)cc2)n1N,0,52*,-9,40,-24,0
COc1ccccc1CNc1ncnc2cc(Cl)ccc12,8,25,33,4,17,4
CO[C@H]1CN(C)C(=O)c2ccc(NC(C)=O)cc2OC[C@H](C)N(S(=O)(=O)c2cn(C)cn2)C[C@H]1C,nt,nt,2,nt,nt,nt
O=C(Nc1nc2cc3c(cc2s1)OCO3)C1=COCCO1,101*,-35,nt,-31,70*,73*
O=C(Cc1ccncc1)N1C[C@@H]2N[C@H](C1)C2c1ccc(/C=C/c2ccccc2)cc1 (stereo partly specified),nt,nt,1,nt,nt,nt
O=C1CC(c2ccccc2Cl)CC(O)=C1C=Nc1ccccc1 (stereo unspecified),45,152*,28,119,-6,5
Cc1cccc(C(C)C)c1NC(=O)c1ccc(COc2ccc3c(C)cc(=O)oc3c2)cc1,-17,66*,nt,17,-4,4
C[C@@H]1CN([C@H](C)CO)C(=O)c2cc(NS(=O)(=O)c3cccs3)ccc2O[C@@H](C)CCCCO[C@H]1CN(C)Cc1ccc2c(c1)OCO2,nt,nt,3,nt,nt,nt
CCCc1ccc2oc(C(=O)N(C)Cc3nccs3)c(C)c2c1,-38,67*,-50,28,-32,-21
SMILES,TWEAK Fn14 block,HSF-1 act,LGR2 antag,HSF1 inh,TROY NFkB inh,EBV LMP1 NFkB
COc1cc(/C=N/Nc2snc(SC)c2C#N)ccc1O,-3,75*,nt,46,-8,-18
CC(=O)Oc1ccc(C23c4ccccc4C2(OC(C)=O)c2cc(OC(C)=O)ccc23)cc1 (stereo unspecified),89*,nt,11,nt,34,10
CCCNC(=O)N1CCC2(CC1)CN(Cc1cccc(F)c1)[C@H](CO)c1[nH]c3cc(OC)ccc3c12,nt,nt,1,nt,nt,nt
CN(C)CCNC(=O)c1cc2c(s1)-c1ccc(Cl)cc1SC2,105*,-54,2,-39,45,3
CC(C)=CCc1cc(-c2oc3cc(O)cc(O)c3c(=O)c2O)ccc1O,49,-12,-28,2,24,-18
Cc1ccccc1NC1=C/C(=N\S(=O)(=O)c2ccc(C(=O)O)cc2)c2ccccc2C1=O,93*,-1,-5,-9,42,-13
Cc1cc(NC(=O)C2CCCN2C(=O)Nc2cccc(Cl)c2)ccc1-n1cnnn1 (stereo unspecified),55*,-7,23,-1,9,13
O=S(=O)(c1cccs1)N1CCC(Cc2ccccc2)CC1,11,-17,nt,1,13,-10
C[C@@H]1CCCCO[C@H](CN(C)C(=O)Nc2ccc(C(F)(F)F)cc2)[C@H](C)CN([C@H](C)CO)C(=O)c2cc(N(C)C)ccc2O1,nt,nt,21,nt,nt,nt
CCOC(=O)c1c(C)[nH]c(C(=O)OCc2ccccc2)c1C,-6,62*,-66,46,-21,-54
O=[N+]([O-])c1ccc(C=CC=Cc2ccccc2)cc1,-29,nt,-78,nt,-42,-33
O=C(Cn1ncc(Cl)c(Cl)c1=O)Nc1ccc2c(c1)OCO2,75*,nt,-9,nt,2,-68
O=Cc1cc(OCc2ccccc2)ccc1[B-](F)(F)F,2,nt,-9,nt,-8,55*
COCc1cc(Sc2ccc(Cl)cc2)nc(C)n1,12,7,7,-5,22,6
COC(=O)c1cc(=O)n(CCc2ccc(OC)cc2)c(=Nc2ccc(F)c(Cl)c2)s1,-1,38,0,39,-13,-13
CC(C)C1Cc2c(C#N)c(N)n(C)c(=S)c2CO1 (stereo unspecified),10,-63,nt,-52*,-3,5
COc1cc(C)c(S(=O)(=O)N2CCN=C2c2ccccc2)cc1C,13,56*,3,10,-2,2
COc1cccc2sc(Nc3nc4ccc(NC(C)=O)cc4s3)nc12,51*,-1,nt,-3,-40,-1
NC(=O)CCN1CCN(CCOC2Cc3cc(Cl)ccc3Sc3ccccc32)CC1 (stereo unspecified),6,59*,-3,20,16,2
O=C(N/N=C/c1ccccc1Cl)c1n[nH]c2c1CCCC2,97*,-72,71*,-67*,74*,19
CC(=O)c1ccc(OCC(O)CN2CCN(Cc3ccc4c(c3)OCO4)CC2)cc1 (stereo unspecified),-8,-7,-7,-61*!,-5,4
COc1ccc2ccccc2c1/C=N/Nc1ccc(Cl)c(C(=O)O)c1,1,5,9,-5,-4,-11
Cc1ccc(S(=O)(=O)N(C)C[C@@H]2Oc3ccc(NS(=O)(=O)c4c(C)noc4C)cc3CC(=O)N([C@@H](C)CO)C[C@@H]2C)cc1,nt,nt,0,nt,nt,nt
O=C(NC(NC(=S)Nc1ccccc1)C(Cl)(Cl)Cl)c1cccc(Cl)c1 (stereo unspecified),75*,7,49,3,30,14
